Reference: PubChem BioAssay (Tox21)
Records with an inconclusive call do not appear. The source made the active and inactive calls. Unless noted, calls follow the shape of the dose curve; as a rule, active = well fitted curve in the direction sought with a large enough effect in the repeat runs; inconclusive = weak or mixed curves; inactive = no such curve, though single readings can be large; an effect the other way counts as inactive or inconclusive.

Key:
[1] = A CellTox Green Cytotoxicity Assay to monitor cytotoxicity in HEK293 cells - 32 hour (AID 1224881); also: nearly all actives have a fitted effect of over 40% in size
Method in brief: (§1)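 HEK293 cells premixed with CellTox Green dye were seeded at 600 cells/well and left 5 h at 37 C/5% CO2 before pin transfer of 23 nL compound in DMSO. Fluorescence from dye bound to dead-cell DNA was read during 40 h treatment.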

[2] = A CellTox Green Cytotoxicity Assay to monitor cytotoxicity in HepG2 cells - 0 hour (AID 1224882); also: nearly all actives have a fitted effect of over 35% in size
Method in brief: (§2)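 HepG2 cells were seeded together with the CellTox Green dye at 600 cells/well, left 5 h at 37 C/5% CO2, then given compounds in DMSO. Fluorescence from dye bound to dead-cell DNA was read repeatedly over 40 h of treatment at 37 C.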

[3] = A CellTox Green Cytotoxicity Assay to monitor cytotoxicity in HEK293 cells - 8 hour (AID 1224884); also: nearly all actives have a fitted effect of over 35% in size
Method in brief: as §1

[4] = qHTS RealTime-Glo MT Cell Viability Assay in HepG2 cells - 16 hour (AID 1224885); also: nearly all actives have a fitted effect of over 50% in size
Method in brief: (§3)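 Tox21 10K library screened in qHTS format on HepG2 cells carrying RealTime-Glo reagents. Compounds were added after a 5 h preincubation, and the luminescent signal from continuous culture was measured repeatedly during 40 h treatment.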

[5] = qHTS RealTime-Glo MT Cell Viability Assay in HEK293 cells - 24 hour (AID 1224886); also: top concentration of the series differs between compounds; nearly all actives have a fitted effect of over 50% in size
Method in brief: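 Luminescence generated by NanoLuc from substrate produced by living HEK293 cells served as the viability signal. Each value reflects the reading at its stated time point during continuous 40 h compound exposure at 37 C.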

[6] = qHTS RealTime-Glo MT Cell Viability Assay in HEK293 cells - 8 hour (AID 1224887); also: top concentration of the series differs between compounds; nearly all actives have a fitted effect of over 50% in size
Method in brief: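 HEK293 cells mixed with RealTime-Glo reagents (NanoLuc plus cell-permeant prosubstrate) at 600 cells/well, preincubated 5 h at 37 C/5% CO2, then given 23 nL compound in DMSO. Nonlytic luminescence from viable cells was read at 0, 8, 16, 24, 32 and 40 h.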

[7] = A CellTox Green Cytotoxicity Assay to monitor cytotoxicity in HEK293 cells - 16 hour (AID 1224888); also: nearly all actives have a fitted effect of over 35% in size
Method in brief: as §1

[8] = qHTS RealTime-Glo MT Cell Viability Assay in HepG2 cells - 0 hour (AID 1224889); also: nearly all actives have a fitted effect of over 50% in size
Method in brief: as §3

[9] = A CellTox Green Cytotoxicity Assay to monitor cytotoxicity in HepG2 cells - 8 hour (AID 1224890); also: nearly all actives have a fitted effect of over 45% in size
Method in brief: as §2

[10] = qHTS assay to identify small molecule antagonists of the estrogen receptor alpha (ER-alpha) signaling pathway using the BG1 cell line in the presence of 0.1 nM 17-beta-estradiol - cell viability counter screen (AID 1259241); also: nearly all actives have a fitted effect of over 40% in size
Method in brief: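 VM7Luc4E2 cells (endogenous full-length ER-alpha, 4xERE-luciferase), cultured 5 days in charcoal-stripped serum, exposed to compounds with 0.1 nM 17beta-estradiol (final) for 22 hr at 37C. Viability read in same wells as live-cell protease fluorescence after 30 min.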

[11] = qHTS assay to identify small molecule antagonists of the androgen receptor (AR) signaling pathway using the MDA cell line in the presence of 0.5 nM R1881 - cell viability counter screen (AID 1259242); also: nearly all actives have a fitted effect of over 45% in size
Method in brief: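 MDA-kb2 cells (human breast carcinoma, stably carrying MMTV-luciferase reporter) were exposed to compounds with 0.5 nM R1881 (final) for 16 hr at 37C, 0% CO2; viability then read as live-cell protease fluorescence (CellTiter-Fluor, 30 min) in the same wells.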

[12] = biological target: Estrogen receptor (Homo sapiens) (UniProt P03372); assay: qHTS assay to identify small molecule antagonists of the estrogen receptor alpha (ER-alpha) signaling pathway using the BG1 cell line in the presence of 0.1 nM 17-beta-estradiol (AID 1259244); also: nearly all actives have a fitted effect of over 50% in size
Sequence of Estrogen receptor (Homo sapiens) (P03372 whole entry, looked up): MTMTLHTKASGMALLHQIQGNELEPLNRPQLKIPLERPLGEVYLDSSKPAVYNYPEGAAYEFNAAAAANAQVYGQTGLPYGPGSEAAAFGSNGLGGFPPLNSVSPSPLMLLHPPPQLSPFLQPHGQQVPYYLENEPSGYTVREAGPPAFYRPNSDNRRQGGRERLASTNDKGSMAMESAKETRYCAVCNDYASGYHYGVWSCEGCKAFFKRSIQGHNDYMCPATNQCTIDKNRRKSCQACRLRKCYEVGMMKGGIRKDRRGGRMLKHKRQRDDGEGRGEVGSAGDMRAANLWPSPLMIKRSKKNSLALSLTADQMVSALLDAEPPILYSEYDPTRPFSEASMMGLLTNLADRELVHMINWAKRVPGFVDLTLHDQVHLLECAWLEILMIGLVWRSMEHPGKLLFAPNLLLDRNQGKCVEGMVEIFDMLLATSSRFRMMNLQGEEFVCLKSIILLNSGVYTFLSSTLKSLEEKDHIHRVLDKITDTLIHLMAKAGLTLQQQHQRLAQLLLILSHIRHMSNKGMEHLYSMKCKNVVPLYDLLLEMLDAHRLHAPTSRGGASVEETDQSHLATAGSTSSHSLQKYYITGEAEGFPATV
Method in brief: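 VM7Luc4E2 cells (endogenous full-length ER-alpha, stable 4xERE-luciferase) were grown 5 days in phenol red-free medium with charcoal-stripped FBS, then exposed 22 h at 37C to compounds plus 0.1 nM (final) 17beta-estradiol; ONE-Glo luminescence read-out.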

[13] = qHTS assay to identify small molecule HDAC inhibitors (AID 1259364); also: top concentration of the series differs between compounds; nearly all actives have a fitted effect of over 45% in size
Method in brief: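 Wild-type HCT-116 cells were plated overnight, exposed to compounds for 2 h at 37 °C, then given HDAC-Glo class I/II luminogenic reagent for 30 min at room temperature before luminescence was read.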

[14] = qHTS assay to identify small molecule HDAC inhibitors - cell viability counter screen (AID 1259365)
Method in brief: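 Wild-type HCT-116 cells, 1,500/well, cultured overnight, then compound-treated 2 h at 37 C. Viability measured as ATP luminescence with CellTiter-Glo after 30 min at room temperature.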

[15] = qHTS assay to identify small molecule agonists of the sonic hedgehog signaling (Shh) pathway - cell viability counter screen (AID 1259366); also: nearly all actives have a fitted effect of over 50% in size
Method in brief: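 NIH/3T3-derived Gli1-Luc reporter cells, 2,000 per well, received compound after 4 h and were treated about 23 h at 37C. Viability measured in the same wells by CellTiter-Fluor fluorescence after 1 h.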

[16] = qHTS assay to identify small molecule antagonists of the sonic hedgehog signaling (Shh) pathway - cell viability counter screen (AID 1259367); also: nearly all actives have a fitted effect of over 55% in size
Method in brief: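 Using CellTiter-Fluor, viability of Gli1-Luc reporter 3T3 cells is read by fluorescence in the wells used for the Shh luciferase assay. Treatment lasts 23 hr with conditioned medium, then reagent 1 hr at 37C.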

[17] = qHTS assay to identify small molecule agonists of the sonic hedgehog signaling (Shh) pathway (AID 1259368; calls by dose curve; also: series mostly up to about 92 µM; nearly all actives have a fitted effect of over 15% in size)
Method in brief: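 NIH/3T3-derived 3T3Gli1-Luc cells carrying a stably integrated Gli1 response element–firefly luciferase reporter were plated, left 4 hr at 37 C, then given compounds in DMSO for 24 hr. Luminescence was read 30 min after adding luciferase reagent.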

[18] = A CellTox Green Cytotoxicity Assay to monitor cytotoxicity in HepG2 cells - 32 hour (AID 1224883); also: nearly all actives have a fitted effect of over 50% in size
Method in brief: as §2

[19] = qHTS assay to identify small molecule phospholipidosis (PLD) inducers (AID 1259344; active = well fitted curve in the direction sought with a large enough effect; an effect the other way counts as inactive or inconclusive)
Method in brief: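 Fluorescent phospholipid staining (LipidTOX Red) measured by automated microscopy in fixed HepG2 cells after 24 h treatment; nuclei counterstained with Hoechst 33342; amiodarone as reference inducer.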

[20] = biological target: Androgen receptor (Homo sapiens) (UniProt P10275); assay: qHTS assay to identify small molecule antagonists of the androgen receptor (AR) signaling pathway using the MDA cell line in the presence of 0.5 nM R1881 (AID 1259243); also: nearly all actives have a fitted effect of over 50% in size
Sequence of Androgen receptor (Homo sapiens) (P10275 whole entry, looked up): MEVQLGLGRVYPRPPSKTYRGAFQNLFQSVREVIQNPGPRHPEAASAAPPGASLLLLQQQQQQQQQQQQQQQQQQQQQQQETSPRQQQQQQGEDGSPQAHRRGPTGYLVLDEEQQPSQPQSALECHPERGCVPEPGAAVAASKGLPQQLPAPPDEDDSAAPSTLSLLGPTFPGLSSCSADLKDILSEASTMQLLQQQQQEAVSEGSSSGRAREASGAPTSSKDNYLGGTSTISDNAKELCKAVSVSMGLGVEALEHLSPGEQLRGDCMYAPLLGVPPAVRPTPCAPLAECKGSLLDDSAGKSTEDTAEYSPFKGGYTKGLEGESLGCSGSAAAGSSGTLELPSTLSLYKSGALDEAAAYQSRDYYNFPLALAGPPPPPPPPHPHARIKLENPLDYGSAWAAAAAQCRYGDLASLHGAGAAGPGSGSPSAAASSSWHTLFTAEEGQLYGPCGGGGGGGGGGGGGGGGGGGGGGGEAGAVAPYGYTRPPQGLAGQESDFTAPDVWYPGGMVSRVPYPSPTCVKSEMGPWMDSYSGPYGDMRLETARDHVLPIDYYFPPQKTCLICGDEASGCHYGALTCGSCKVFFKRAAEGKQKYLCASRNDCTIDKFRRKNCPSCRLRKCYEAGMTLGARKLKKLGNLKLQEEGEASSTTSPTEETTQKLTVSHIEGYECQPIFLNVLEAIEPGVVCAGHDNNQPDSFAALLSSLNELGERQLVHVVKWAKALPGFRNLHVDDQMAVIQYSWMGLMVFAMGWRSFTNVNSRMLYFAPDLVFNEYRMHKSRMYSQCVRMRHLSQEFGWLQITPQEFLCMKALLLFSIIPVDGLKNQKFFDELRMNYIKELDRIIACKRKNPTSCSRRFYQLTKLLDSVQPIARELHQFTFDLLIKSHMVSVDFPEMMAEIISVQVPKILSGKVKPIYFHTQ
Method in brief: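 MDA-kb2 human breast carcinoma cells carrying an MMTV-luciferase reporter (AR- and GR-responsive) were plated, rested 5 hr at 37C, dosed with compounds, then stimulated with 0.5 nM R1881 (final) for 16 hr; luminescence was read after ONE-Glo.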
% is scaled to controls: 0 for no effect and ±100 for the full control effect.

CCOc1ccc2nc(S(N)(=O)=O)sc2c1
inactive: outcome [1] | Potency [2] | outcome [3] | outcome [4] | Potency [5] | Potency [6] | outcome [7] | Potency [8] | outcome [9] | outcome [10] | outcome [11] | outcome [12] | Potency [13] | outcome [14] | Potency [15] | Potency [16] | outcome [17]

C=CC(C)(CCC=C(C)C)OC(=O)CC (centres undefined)
inactive: outcome [1] | Potency [2] | Potency [18] | outcome [3] | outcome [4] | Potency [6] | outcome [7] | Potency [8] | outcome [9] | outcome [10] | outcome [11] | outcome [12] | Potency [13] | outcome [14] | Potency [15] | Potency [16] | outcome [17]

O=S(=O)(O)c1cccc2c(S(=O)(=O)O)cccc12
inactive: outcome [1] | Potency [2] | Potency [18] | outcome [3] | outcome [4] | Potency [6] | Potency [8] | outcome [9] | outcome [10] | outcome [11] | Potency [13] | outcome [14] | Potency [15] | Potency [16]

COc1ccc2cc1Oc1cc3c(cc1OC)CC[N+](C)(C)[C@H]3Cc1ccc(cc1)Oc1c(OC)c(OC)cc3c1[C@@H](C2)[N+](C)(C)CC3
inactive: outcome [1] | Potency [2] | outcome [3] | outcome [4] | Potency [5] | Potency [6] | outcome [7] | Potency [8] | outcome [9] | outcome [10] | outcome [11] | outcome [12] | outcome [19] | Potency [13] | outcome [14] | Potency [15] | Potency [16]

C[N+]1(CC2COC(c3ccccc3)(c3ccccc3)O2)CCCCC1 (centres undefined)
inactive: cytotoxicity increase [1] -8.36% [at 15.8 µM] | cytotoxicity [2] -9.88% [at 15.8 µM] | cytotoxicity increase [18] -0.506% [at 15.8 µM] | cytotoxicity increase [3] -4.15% [at 15.8 µM] | activity change, negative = cytotoxic [4] -0.0866% [at 15.8 µM] | activity change, negative = cytotoxicity [6] 0.757% [at 15.8 µM] | activity change [7] -8.9% [at 15.8 µM] | activity change, negative = cytotoxicity [8] -6.4% [at 15.8 µM] | cytotoxicity increase [9] 0.368% [at 15.8 µM] | activity change, negative = cytotoxicity [10] 0.56% [at 19 µM] | viability change, negative = cytotoxic [11] 1.83% [at 19 µM] | outcome [19] | activity change, negative = inhibition [13] 0.669% [at 19 µM] | activity change, negative = cytotoxicity [14] 0.214% [at 19 µM] | viability change, negative = cytotoxic [16] 14.2% [at 19 µM] | activity change [17] 0.753% [at 18.9 µM]

NC(=O)NC1N=C([O][Al])NC1=O (centres undefined)
inactive: outcome [1] | Potency [2] | outcome [3] | outcome [4] | Potency [5] | Potency [6] | outcome [7] | Potency [8] | outcome [9] | outcome [10] | outcome [11] | Potency [20] | Potency [13] | outcome [14] | Potency [15] | Potency [16] | outcome [17]

NS(=O)(=O)Cc1noc2ccccc12
inactive: outcome [1] | Potency [2] | outcome [3] | outcome [4] | Potency [5] | Potency [6] | outcome [7] | Potency [8] | outcome [9] | outcome [10] | outcome [11] | Potency [20] | Potency [13] | outcome [14] | Potency [15] | Potency [16]
